# pPAFAH inh: inhibitors of human plasma PAF acetylhydrolase (pPAFAH); recombinant pPAFAH, FP-rhodamine probe fluorescence polarization; hit rate 1.5% among 330,000; Q13093; inhibition, % at 3.39 µM; AID 463082;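 active means inhibition above the mean inhibition across the screen plus 3 SD, cut at about 25% in these data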;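 further: inhibitors block binding of the rhodamine activity-based probe so polarization drops; 0% = enzyme with DMSO and 100% = wells lacking pPAFAH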
# PAFAH1B2 inh: PAFAH1B2 (human) inhibition; P68402; recombinant PAFAH1B2, FP-rhodamine activity probe, fluorescence polarization; inhibition, % at 3.39 µM; hit rate 1.2% among 340,000; AID 492953;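 active means inhibition above the mean of all tested compounds plus 3 SD, cut at about 24% in these data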;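 further: 0% = enzyme with DMSO and 100% = wells lacking PAFAH1B2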
# Target sequence (P68402 whole entry, looked up): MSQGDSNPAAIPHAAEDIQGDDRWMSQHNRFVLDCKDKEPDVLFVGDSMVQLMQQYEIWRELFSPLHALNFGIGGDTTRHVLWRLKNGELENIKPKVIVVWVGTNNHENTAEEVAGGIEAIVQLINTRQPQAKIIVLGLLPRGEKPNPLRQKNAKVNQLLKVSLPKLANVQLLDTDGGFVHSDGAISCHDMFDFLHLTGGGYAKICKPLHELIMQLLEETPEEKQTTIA
# PAFAH2 inh: inhibitors of human PAFAH2 | Q99487 | recombinant PAFAH2, FP-rhodamine activity probe, fluorescence polarization | inhibition, % at 3.39 µM | hit rate 0.99% among 340,000;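 active means inhibition above the mean over all tested compounds plus 3 SD, cut at about 30% in these data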;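 further: inhibitors block probe labeling of enzyme so polarization drops; 0% = enzyme with DMSO and 100% = wells lacking PAFAH2 protein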
# TCR CD3 inh: human TCR-CD3 binding inhibition | TAMRA-labeled TCR probe fluorescence, biochemical | inhibition, % at 9.4 µM | hit rate 0.37% among 360,000 | AID 651800; in the data active means inhibition above about 19%;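 further: recombinant mutant TCR 2C K166C tagged with TAMRA read by polarization; 0% = receptor in buffer alone and 100% = receptor with positive control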
# PAFAH1B3 inh: PAFAH1B3 (human) inhibition | Q15102 | inhibition, % at 3.39 µM | AID 492972 | recombinant PAFAH1B3, FP-rhodamine probe, fluorescence polarization | hit rate 0.28% among 340,000;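 active means inhibition above the screen-wide average of all tested compounds plus 3 SD, cut at about 25% in these data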;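 further: 0% = enzyme with DMSO only and 100% = wells lacking PAFAH1B3 protein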
# Target sequence (Q15102 whole entry, looked up): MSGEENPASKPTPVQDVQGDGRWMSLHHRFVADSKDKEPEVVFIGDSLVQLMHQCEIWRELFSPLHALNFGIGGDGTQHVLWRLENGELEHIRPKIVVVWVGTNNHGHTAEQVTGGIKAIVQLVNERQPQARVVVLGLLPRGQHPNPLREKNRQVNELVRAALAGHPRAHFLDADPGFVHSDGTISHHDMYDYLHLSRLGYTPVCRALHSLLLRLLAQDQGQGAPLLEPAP
# The depositor's hits bear a star; nt = not tested or not shown. Hits are enriched below; roughly 2.7% of the tested compounds scored in any of these assays.
SMILES,pPAFAH inh,PAFAH1B2 inh,PAFAH2 inh,TCR CD3 inh,PAFAH1B3 inh
O=C(c1nnc(Cc2ccc(Cl)cc2)o1)N1CCc2ccccc2C1,29.8*,2.5,3.9,-2.1,-1.6
CC1CCCN(CC(=O)Nc2ccc(S(=O)(=O)NC3CCCCC3)cc2)C1 (stereo not given),27.6*,5.9,-2.8,6.1,-0.2
Clc1ccc(SCCn2ccnc2)cc1,0.3,35.1*,0.6,-7.8,7.4
Oc1ccccc1-c1nnc(SCCN2CCOCC2)n1Cc1ccccc1,3.5,5.6,12.0,43.0*,22.0
COc1ccc(NC(=O)C2CCC2)cc1S(=O)(=O)Nc1cc(C)ccc1Br,29.2*,4.7,0.3,3.7,6.0
CC(=O)NC(c1ccc(C)cc1)c1cc([N+](=O)[O-])c2cccnc2c1O (stereo not given),28.2*,4.6,9.1,-0.9,4.4
CCOc1ccc(/C=C2\CCCc3c2nc2ccccc2c3C(=O)O)cc1OC,16.0,5.9,19.0,nt,27.6*
COc1ccc(OC)c(N(CC(=O)NCCSCc2ccco2)S(=O)(=O)c2ccc(OC)c(OC)c2)c1,-0.1,-3.7,-2.2,-13.1,10.6
CN(c1ccccc1)S(=O)(=O)c1cc(C(=O)NCCCn2ccnc2)ccc1Cl,2.4,6.3,1.2,-8.2,-2.8
Brc1ccc2cccnc2c1,5.3,0.4,2.2,-4.4,0.7
CCCc1cc(=O)[nH]c(SCC(=O)NC2CCCc3ccccc32)n1 (stereo not given),-1.4,25.8*,1.1,1.4,-3.2
NS(=O)(=O)c1cccc(NC(=O)CC23CC4CC(C2)CC(CC(=O)Nc2cccc(S(N)(=O)=O)c2)(C4)C3)c1,6.0,35.7*,-4.3,4.1,6.9
COc1ccc(CNC(=O)CCNC(=O)C2CCN(S(=O)(=O)c3ccc(OC)cc3)CC2)cc1,nt,nt,nt,2.1,nt
CCC(=O)NC(c1cccs1)c1cc(Cl)c2cccnc2c1O (stereo not given),33.9*,7.1,-3.1,0.9,12.3
Cc1cc(C)c2c(=O)cc(C(F)F)oc2c1,-7.8,-1.7,4.9,-4.7,7.0
Cc1ccc(/C=N/NC(=O)CSc2nc3ccccc3s2)o1,2.5,3.3,-7.1,0.6,2.3
CCCNC(=O)C1CCN(S(=O)(=O)c2ccc3c(c2)OCCO3)CC1,0.3,7.8,1.6,-0.3,5.0
CC1CCCC(NC(=O)c2ccc(F)c(S(=O)(=O)N3CCOCC3)c2)C1C (stereo not given),2.9,-0.8,0.8,-2.0,4.3
CCOc1ccccc1C=C1CCc2ccccc2C1=O,nt,nt,nt,-2.2,nt
Cc1ccc(S(=O)C(c2ccccc2)c2ccccc2)cc1 (stereo not given),nt,8.5,-4.0,3.0,9.8
COc1ccc(CCn2c(=O)[nH]c3cc(C(=O)N4CCN(c5ccccn5)CC4)ccc3c2=O)cc1OC,0.2,1.8,-2.1,-0.6,7.4
Oc1ccc(NC(=S)N=Nc2c(O)[nH]c3ccc(Br)cc23)cc1,nt,10.7,11.7,-1.5,18.6
O=C(CCCN1C(=O)/C(=C/c2ccccc2)SC1=S)Nc1ccc(C(=O)O)c(O)c1,9.8,10.7,6.6,7.1,5.5
O=C(NC1CCC(CC2CCC(NC(=O)C(Cl)Cl)CC2)CC1)C(Cl)Cl (stereo not given),7.6,-2.9,-8.0,-3.2,-4.4
S=C1NC2(CCCCCC2)NN1c1ccccc1,nt,nt,nt,-8.3,nt
SMILES,pPAFAH inh,PAFAH1B2 inh,PAFAH2 inh,TCR CD3 inh,PAFAH1B3 inh
COc1ccccc1-c1cc(-c2ccc(O)cc2)nc(N)c1C#N,30.2*,5.9,33.0*,0.1,3.4
Cc1cc(NCCc2ccc(Cl)cc2)n2ncnc2n1,3.7,24.4*,-3.0,2.8,-2.8
O=c1cc(-c2ccc(O)cc2)oc2cc(O)cc(O)c12,1.7,1.1,-1.0,1.8,12.4
Cc1ccc(CNC(=O)CO/N=C/c2ccc(C(C)(C)C)cc2)cc1,7.3,28.8*,-6.4,2.0,3.3
Cc1ccc(C(=O)NCCc2cccc(Cl)c2)cc1[N+](=O)[O-],3.5,2.4,-2.0,0.8,5.5
CCOC(=O)/C=C1/SCC(=O)N1CC(=O)Nc1ccc2c(c1)CCC2,nt,1.5,-1.3,-3.2,1.6
COc1ccc(C(C)NC(=S)NCc2ccc(F)cc2)cc1OC (stereo not given),-7.3,-3.9,-0.4,5.1,-5.3
Cc1ccc(S(=O)(=O)c2nc(S(=O)(=O)c3ccc(C)cc3)c(N3CCN(CCO)CC3)s2)cc1,25.6*,2.9,-0.4,0.1,3.0
O=C(CCNC(=O)C1CCN(S(=O)(=O)c2ccc(F)cc2)CC1)NCc1ccc(F)cc1,3.7,27.1*,5.8,-0.6,7.3
O=C(NCCC1CCCCN1S(=O)(=O)c1ccccc1)C(=O)NCc1ccc(F)cc1 (stereo not given),9.5,26.9*,1.2,13.5,2.1
Fc1ccccc1Nc1nc(-c2ccncc2)nc2ccccc12,0.0,3.3,4.0,-9.3,2.3
Cc1cc(Nc2ccc(Cl)cc2)n2ncnc2n1,nt,0.5,-2.4,-2.5,8.5
COc1cccc(/C=N/N2CCN(c3ccc(Cl)cc3)CC2)c1OC,5.0,33.4*,-0.2,0.8,5.0
Cc1ccsc1C(=O)N1CCC1(C)C(=O)Nc1ccc2c(c1)OCCO2 (stereo not given),nt,nt,nt,-4.5,nt
N#Cc1ccc(S(=O)(=O)N2CCc3[nH]c4ccc(F)cc4c3C2)cc1,12.5,38.0*,7.6,0.2,4.8
O=C(COC(=O)CNC(=O)c1ccc(Cl)cc1Cl)NC1CCCCC1,nt,-5.2,-7.6,-3.9,-3.6
CCCNC(=O)C1CCN(S(=O)(=O)c2ccc(Br)cc2)CC1,0.3,25.1*,4.8,-4.8,3.9
CCCCCCCCN1C(=O)[C@@H](CC(=O)NCCCOCCCC)C[C@@]2(C(=O)OC)C1=C[C@H](C(C)(C)C)O[C@@H]2C,nt,nt,nt,-5.1,nt
Cc1cc2ccccc2n1CCNC(=O)Cc1cccc2ccccc12,-0.9,1.7,1.3,67.9*,-2.8
COc1ccc2c(c1)O/C(=C\c1ccccc1C)C2=O,27.2*,2.2,-8.4,1.9,3.8
CN1CCCCC(NC(=O)c2ccc3ccccc3c2)C1=O (stereo not given),nt,nt,nt,-0.9,nt
O=[N+]([O-])c1cc(-c2csc(NCCc3nc4cc(Cl)c(Cl)cc4n3CCCO)n2)ccc1Cl,30.9*,18.1,-2.9,0.9,16.5
CNc1ncnc2sc(-c3ccccc3)cc12,8.3,-0.4,-0.2,0.7,6.5
O=Nc1ccc(O)c2ncccc12,6.0,9.7,10.0,2.8,8.0
Cc1ccc(C(=O)N(CCc2ccccc2)Cc2ccccc2)cc1S(=O)(=O)N1CCOCC1,nt,5.0,3.2,7.5,7.5
Oc1ccc(/C=N/N=C/c2ccc(O)cc2)cc1,-2.9,5.2,0.7,1.8,2.1

# Compound activity: PubChem BioAssay, The Scripps Research Institute Molecular Screening Center
